Rows were chosen to be rich in hits. Some 12% of all compounds tested hit in one or more screens of this group.
G9a inh: blocks human histone lysine methyltransferase G9a; G9a H3K9 monomethylation, AlphaScreen, 2 h; Potency, µM (doses to about 102 µM), without a hit: at the highest dose activity, negative = inhibition, hits mostly inhibitors; 8.8% of 350,000 active; note: % is set by controls: 0 for no effect and ±100 for the full control effect; nearly all actives have a fitted effect of over 75% in size
Target sequence (Q96KQ7 913-1193 limits assumed): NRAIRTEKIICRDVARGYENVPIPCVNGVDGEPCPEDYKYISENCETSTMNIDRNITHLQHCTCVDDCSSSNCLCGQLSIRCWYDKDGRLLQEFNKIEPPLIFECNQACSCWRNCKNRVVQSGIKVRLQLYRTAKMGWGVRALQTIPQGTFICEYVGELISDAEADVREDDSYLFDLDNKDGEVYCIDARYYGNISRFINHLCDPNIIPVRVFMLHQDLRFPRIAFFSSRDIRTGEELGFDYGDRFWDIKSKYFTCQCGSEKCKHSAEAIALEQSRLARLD
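AlphaScreen read-out: biotin-H3K9 peptide (500 nM) methylation by 20 nM enzyme with 20 uM SAM, 2 h at room temperature after 15 min compound preincubation; anti-monomethyl H3K9 antibody plus donor/acceptor beads, 10 min dark.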
BAZ2B block: BAZ2B (human) inhibition; AlphaScreen BAZ2B-H3K14Ac peptide displacement; Potency, µM (titrated, usually from 114 µM), for inactives: at the highest dose activity change, negative = inhibition, usual class: inhibitors; 4.4% of 360,000 active; AID 504333; note: % is set by controls: 0 for no effect and ±100 for the full control effect; nearly all actives have a fitted effect of over 60% in size
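In this displacement format the biotinylated H3(5-23) peptide acetylated at Lys14 serves as ligand at 50 nM, with BAZ2B at 50 nM in PBS pH 7.4 containing 0.01% Tween-20. Donor and acceptor beads are 10 ug/mL final.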
TDP1 inh: inhibitors of human tyrosyl-DNA phosphodiesterase TDP1. Q9NUW8. recombinant TDP1, AlphaScreen DNA substrate cleavage. Potency, µM (series often up to 130 µM), without a hit: at the highest dose activity change, negative = inhibition, most hits filed as inhibitors. 0.28% of 350,000 active; note: % is set by controls: 0 for no effect and ±100 for the full control effect; nearly all actives have a fitted effect of over 40% in size
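Enzyme-compound mixtures sat 15 min at room temperature, followed by a 5 min reaction with 15 nM final substrate and 10 min with AlphaScreen beads. Recombinant human Tdp1 was used at 1 nM final.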
JMJD2A Tudor: inhibitors of human JMJD2A Tudor domain; 4.4% of 390,000 active; AlphaScreen JMJD2A-Tudor / H3K4me3 peptide binding; Potency, µM (doses to about 114 µM), for the others: at the top dose activity change, negative = inhibition, actives largely listed as inhibitors; note: % is set by controls: 0 for no effect and ±100 for the full control effect; nearly all actives have a fitted effect of over 50% in size
Sfp PPTase inh: inhibitors of Bacillus subtilis Sfp phosphopantetheinyl transferase; Q9F4F7; Biochemical Sfp PPTase activity, qHTS; Potency, µM, for inactives: largest response in the series, negative = inhibition, usual class: inhibitors; 3.5% of 310,000 active;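 note: the enzyme is Sfp with the accession as filed and its product quenches rhodamine fluorescence; 0% = enzyme reaction without inhibitor and -100% = no enzyme wells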
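Fluorescence-quenching assay: 15 nM Sfp-PPTase preincubated 15 min at room temperature with compound, then 5 uM rhodamine-CoA and 12.5 uM BHQ-2-labelled YbbR peptide added. Fluorescence (ex 525/em 598 nm) read at start and after 30 min; difference gives rate.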
HP1b chromo inh: blocks HP1-beta chromodomain binding to methylated histone tails; 0.56% of 390,000 active; AlphaScreen HP1-beta / biotin-H3K9me3 peptide binding; Potency, µM (titrated, usually from 114 µM), for the others: at the top dose activity change, negative = inhibition, actives largely listed as inhibitors; P83916; note: nearly all actives have a fitted effect of over 70% in size
Target sequence (P83916 whole entry, looked up): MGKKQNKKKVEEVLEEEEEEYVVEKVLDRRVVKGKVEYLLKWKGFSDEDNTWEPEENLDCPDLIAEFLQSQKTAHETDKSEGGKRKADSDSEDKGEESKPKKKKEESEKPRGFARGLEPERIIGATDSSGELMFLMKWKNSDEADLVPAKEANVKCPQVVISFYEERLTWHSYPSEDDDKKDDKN
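HP1-beta protein (50 nM final) preincubated 30 min at room temperature with biotinylated H3(1-18)K9me3 peptide (50 nM) in PBS pH 7.4, 0.01% Tween-20, then compound added for 30 min. AlphaScreen streptavidin donor/nickel chelate acceptor beads (10 ug/mL final), 30 min dark, luminescence read.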
Starred values were filed as active, the others as inactive; ? = inconclusive; nt = not tested or not shown; [ ] = dose if it differs, or a comment. Calls come from the whole dose curve; as a rule, active = well fitted curve in the direction sought with a large enough effect; inconclusive = small, poorly fitted or top-dose-only effect, or another doubt; inactive = no such curve, though single readings can be large; an effect the other way counts as inactive or inconclusive. Potency is the fitted concentration of half-maximal effect.

SMILES	G9a inh	BAZ2B block	TDP1 inh	JMJD2A Tudor	Sfp PPTase inh	HP1b chromo inh
Cc1ccc(-n2cc[nH]c2=S)cc1C	?	-24.9%	-2.3%	35.5µM*	79.4µM*	21.4%
Cc1ccc(NC(=O)CCNS(=O)(=O)c2cccs2)cc1F	9.7%	1.5%	-9.1%	-1.8%	11.4%	28.1%
Cc1ccc(/C=C/C(=O)OCC(=O)N2CC(=O)Nc3ccccc32)o1	50.1µM*	?	-2.3%	56.2µM*	-8.2%	-11.1%
COc1ccc(-c2cc(C)no2)cc1S(=O)(=O)NCCc1ccco1	6.9%[0.0925 µM]	?	2.8%	79.4µM*	21.4%	-30.5%
Cc1c(Br)cc(F)c([S+](=O)([O-])N2CCN([S+](=O)([O-])c3ccc4c(c3)OCCO4)CC2)c1F	nt	nt	nt	-25.3%	nt	nt
COc1cc(/C=N/NC(=O)C(=O)N2CCCCCC2)ccc1O	nt	-2.2%	-0.3%	-7.5%	9.3%	27.6%
O=C1/C(=C/c2ccncc2)SC(=S)N1C1CCCCC1	-0.9%[59 µM]	-28.5%	0.6%	-18.3%	0.9%	2.1%
COc1ccc(NC(=O)C2CCN(S(C)(=O)=O)CC2)c(OC)c1	89.1µM*	-12.0%	nt	-14.4%	3.8%	37.7%
COc1ccccc1CN(C)C(=O)c1ccc2c(c1)NC(=O)CS2	-2.7%[59 µM]	12.3%	8.5%	-3.5%	11.9%	16.0%
S=C(Nc1cccc(Cl)c1)NC1CCCCC1	44.1%	3.6%	-2.0%	-3.8%	9.2%	49.0%
CN(CC(=O)Nc1ccccc1C(F)(F)F)C(=O)Cn1c(=O)oc2ccccc21	5.9%	13.1%	nt	-5.4%	nt	40.9%
Cc1[nH]c2ccccc2c1C(c1ccncc1)N1CCN(c2ccccn2)CC1 (stereo not drawn)	22.4µM*	?	7.7%	-35.4%	?	?
CC(C)c1ccc(NC(=O)c2cc(S(=O)(=O)NC3CCCCC3)ccc2F)cc1	5.3%[59 µM]	-1.3%	-2.6%	-21.4%	nt	24.2%
CCCSc1nc(N)c2c3c(sc2n1)CN(C)CC3	-46.0%[12.7 µM]	0.4%	-1.0%	-13.5%	3.0%	40.5%
COc1ccccc1NC(=O)C(C)OC(=O)C1COc2ccccc2O1 (stereo not drawn)	-8.0%[2.33 µM]	-5.6%	-3.6%[56.1 µM]	-11.1%	nt	29.5%
O=C(O)/C(=C\c1ccc(Cl)c([N+](=O)[O-])c1)c1ccc(S(=O)(=O)N2CCCC2)s1	-3.8%[2.33 µM]	56.2µM*	-14.1%[56.1 µM]	?	nt	-1.8%
O=C(/C=C/c1ccco1)N1CCN(S(=O)(=O)c2ccccc2)CC1	nt	nt	10µM*	56.2µM*	nt	50.1µM*
COc1ccc(Cn2c(O)cc(=O)[nH]c2=O)cc1	10µM*	-6.4%	2.5%[56.1 µM]	-24.9%	44.7µM*	46.3%
CCNc1ccc(Br)cc(C(=O)/C=C/c2ccc(Cl)cc2Cl)c1=O	8.91µM*	44.7µM*	4.9%	44.7µM*	22.4µM*	?
CCCCN1CN=C(Nc2nc3ccccc3o2)NC1	nt	0.6%	3.8%	-13.9%	-1.8%	12.0%
Nc1cc(Cl)ccc1N1CCCCC1	1.2%	-14.1%	3.7%	-9.4%	8.8%	11.4%
O=C(O)C(S)C(S)C(=O)O (stereo not drawn)	nt	nt	nt	50.1µM*	nt	?
COc1ccc(-n2c3c(cc(C(=O)NNc4ccccc4C)c2=O)C(=O)CC(C)(C)C3)cc1	50.1µM*	nt	4.6%	-11.3%	4.5%	7.5%
COc1ccc(-c2nc(-c3ccccc3)c(-c3cc([N+](=O)[O-])ccc3C)[nH]2)cc1O	50.1µM*	39.8µM*	11.8%	44.7µM*	11.8%	?
COc1cccc(NC(=O)COC(=O)C2CC(=O)N(c3ccc(C)cc3)C2)c1 (stereo not drawn)	3.8%[2.33 µM]	0.6%	-0.2%[56.1 µM]	-17.4%	nt	20.0%
SMILES	G9a inh	BAZ2B block	TDP1 inh	JMJD2A Tudor	Sfp PPTase inh	HP1b chromo inh
Cc1ccccc1CNC(=O)C(=O)NCCC1CCCCN1S(=O)(=O)c1ccccc1 (stereo not drawn)	-5.1%	7.5%	-2.5%	-8.6%	nt	25.5%
N#CC[C@H](Cc1ccccc1)N1CC[C@@H](O)CCC1=O	10.5%	-0.9%	nt	3.6%	23.8%	66.6%
O=C(Nc1cc(C(F)(F)F)ccc1-n1cncn1)c1cn2ccccc2n1	nt	nt	-2.8%	-28.9%	nt	14.0%
NC(=O)C1CCN(C2=C(Cl)C(=O)c3ccccc3C2=O)CC1	11.2µM*	25.1µM*	-4.8%	-29.3%	17.8µM*	?
CC1(C)CC(CC(=O)NNc2nc(-c3ccccc3)cs2)C(=O)O1 (stereo not drawn)	-4.3%[59 µM]	-1.8%	-5.3%	?	5.0%	?
CC1(C)CC(=O)C=C(Nc2ccc(F)cc2)C1	19.2%[12.7 µM]	-8.3%	2.3%	0.6%	-4.2%	25.2%
O=C(NC1CCCc2c1cnn2-c1ccc(F)cc1F)c1csnn1 (stereo not drawn)	-10.3%	-22.3%	5.7%	-2.1%	10.1%	39.7%
CCC(=O)N1CCc2cc(Br)cc(S(=O)(=O)N3CCCC(C(=O)NCc4ccc(C)cc4)C3)c21 (stereo not drawn)	-21.5%[59 µM]	0.4%	5.5%	-6.1%	nt	18.1%
COc1ccc(C2C(C(C)=O)=C(O)C(=O)N2CCN(C)C)cc1OC (stereo not drawn)	50.1µM*	-11.1%	3.8%	nt	13.5%	nt
COC(=O)c1ccc(CN2[C@@H]3C[C@@H](O)CC[C@@H]3C[C@H]2C(=O)OC)cc1	nt	nt	5.7%	nt	2.3%	nt
CN1c2ccccc2C(=O)/C(=C\Nc2ccc(F)cc2F)S1(=O)=O	-21.7%	-16.6%	1.4%	?	8.7%	-0.3%
COc1ccc(NC(=O)CN2C(=O)/C(=C3\SC(=S)N(C4CCS(=O)(=O)C4)C3=O)c3ccccc32)cc1 (stereo not drawn)	nt	-20.4%	0.0%	-6.1%	14.1µM*	?
CCN(CC)c1ccc(NC(=O)c2cccnc2)cc1	10µM*	?	-1.0%	-25.2%	-15.2%	8.8%
CCn1c2ccccc2c2cc(C3C(C#N)=C(C)NC(C)=C3C#N)ccc21	14.4%	10.1%	-1.0%	8.8%	-11.4%	55.0%
CCN1C[C@@H]2[C@@H]3C(=O)N(C)C(=O)[C@@H]3[C@](C)(C(=O)OC)N2C1=NC	nt	nt	nt	-35.5%	nt	4.2%
COCCn1c(-c2ccc(-c3ccccc3Cl)o2)nc2c1c(=O)[nH]c(=O)n2CC(C)C	22.4µM*	0.6%	7.3%	-28.0%	17.8µM*	11.3%

Bioassay records from PubChem BioAssay.
